According to PubChem BioAssay AID2313 (Broad Institute, 2010):
In all, about 22,000 compounds went through this assay and about 460 (2.1%) were called active. Not shown: some 2% with an inconclusive outcome. This excerpt belongs to a sample that is enriched for actives. A number with no mark means an inactive call.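 The calls were made as follows: active = mean inhibition across valid replicates above about 65% (limit read from the data); inconclusive = mean under the limit, yet half or more replicates past it; inactive = the rest.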

Assay: Shh-driven Gli reporter inhibition – luminescence, Shh-LIGHT2 cells, Gli-luciferase, primary screen (AID 2313);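 also: pathway switched on by Shh-conditioned medium diluted 1 in 25 in low serum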
Details: 30 h, stronger effect = higher value
For `C[C@@H]1CCCCO[C@H](CN(C)C(=O)Nc2cccc3ccccc23)[C@@H](C)CN([C@H](C)CO)C(=O)c2cc(NC(=O)Nc3ccc4c(c3)OCO4)ccc2O1`, the inhibition was -3.94%. For `Cc1ccc(S(=O)(=O)N(C)C[C@@H]2Oc3c(NC(=O)C4CC4)cccc3C(=O)N([C@H](C)CO)C[C@@H]2C)cc1`, the inhibition was 115% (active). In the case of `Cc1ccc2nc(C)c3c(c2c1)N(c1ccccc1)CC3`, the inhibition is reported as 34.9%. `CC(C)NC(=O)Nc1ccc2c(c1)C(=O)N([C@H](C)CO)C[C@H](C)[C@@H](CN(C)CC1CCCCC1)OCCCC[C@@H](C)O2` showed an inhibition of -21.5%. `C[C@@H]1CN([C@H](C)CO)C(=O)c2cc(NS(=O)(=O)c3ccc(F)cc3)ccc2O[C@H]1CN(C)C(=O)Nc1cccc2ccccc12` showed an inhibition of -17%. `CC[N+]1=C(C)C(C)(C)c2cc(-c3ccccc3)ccc21` showed an inhibition of 32.5%. For `COc1c2c(cc3occ(-c4ccc5c(c4)OCO5)c(=O)c13)OC(C)(C)C=C2`, the inhibition was 79.6% (active). In the case of `C/C=C(/C)C(=O)O[C@H]1CC(C)(C)C[C@H]2C3=CCC4[C@@]5(C)CC[C@H](O[C@@H]6O[C@H](C(=O)O)[C@@H](O[C@@H]7O[C@H](CO)[C@H](O)[C@H](O)[C@H]7O[C@@H]7O[C@H](CO)[C@@H](O)[C@H](O)[C@H]7O)[C@H](O)[C@H]6O[C@@H]6O[C@@H](C)[C@H](O)[C@@H](O)[C@H]6O)C(C)(C)C5CC[C@@]4(C)[C@]3(C)[C@@H](OC(C)=O)[C@@H](O)[C@@]12COC(C)=O` (stereo partly specified), the inhibition is reported as 97.7% (active). `COc1ccc(NC(=O)N(C)C[C@@H]2Oc3c(NC(=O)Nc4cccc5ccccc45)cccc3C(=O)N([C@@H](C)CO)C[C@H]2C)cc1` gave an inhibition of 3.07%. With `C[C@@H]1CN([C@@H](C)CO)C(=O)Cc2cc(NC(=O)Nc3ccc4c(c3)OCO4)ccc2O[C@@H]1CN(C)S(=O)(=O)c1ccc(Cl)cc1` the inhibition was 38.3%. `COc1ccc(S(=O)(=O)N(C)C[C@H]2Oc3ccc(NC(=O)C4CC4)cc3CC(=O)N([C@@H](C)CO)C[C@@H]2C)cc1` showed an inhibition of -32.4%. With `C[C@@H]1CCCCO[C@H](CN(C)S(=O)(=O)c2ccc(Cl)cc2)[C@@H](C)CN([C@H](C)CO)C(=O)c2cc(NC(=O)Nc3ccc4c(c3)OCO4)ccc2O1` the inhibition was -3.15%. Work on `C[C@H](CO)N1C[C@H](C)[C@@H](CN(C)S(=O)(=O)c2ccc(Cl)cc2)Oc2ccc(NS(=O)(=O)c3cn(C)cn3)cc2C1=O` yielded an inhibition of 25.4%. In the case of `CCC/C=C/C(=O)OC1C(O)C23C(O)OC4(CCC5C6(C)CCC(OC7OC(C(=O)O)C(O)C(OC8OC(CO)C(O)C(O)C8OC8OC(C)C(O)C(O)C8OC8OCC(O)C(O)C8O)C7OC7OC(CO)C(O)C(O)C7O)C(C)(C)C6CCC5(C)C4(C)CC2OC(C)=O)C3CC1(C)C` (stereo unspecified), the inhibition is reported as 104% (active). In the case of `CCC(=O)O[C@]1(C(=O)CCl)[C@@H](C)CC2C3CCC4=CC(=O)C=C[C@]4(C)[C@@]3(F)[C@@H](O)C[C@@]21C` (stereo partly specified), the inhibition is reported as 79.4% (active). `COc1ccc(NC(=O)N(C)C[C@@H]2Oc3c(NC(=O)NC4CCCCC4)cccc3C(=O)N([C@H](C)CO)C[C@H]2C)cc1` showed an inhibition of -15.5%. Work on `CCN(c1ccccc1)S(=O)(=O)c1ccc(C)cc1` yielded an inhibition of -25.3%. For `COc1ccc(S(=O)(=O)Nc2cccc3c2O[C@@H](CN(C)C(=O)Nc2ccccc2)[C@@H](C)CN([C@H](C)CO)C3=O)cc1`, the inhibition was 2.98%. In the case of `C[C@@H]1CCCCO[C@@H](CN(C)C(=O)CCC(F)(F)F)[C@@H](C)CN([C@H](C)CO)C(=O)c2cc(NC(=O)Nc3ccccc3)ccc2O1`, the inhibition is reported as -0.845%. `C[C@H](CO)N1C[C@H](C)[C@H](CN(C)S(=O)(=O)c2cccs2)Oc2ccc(NC(=O)Nc3ccccc3)cc2C1=O` gave an inhibition of -3.56%. For `C[C@@H]1CN([C@H](C)CO)C(=O)Cc2cc(NS(=O)(=O)c3ccc(Cl)cc3)ccc2O[C@@H]1CN(C)C`, the inhibition was -10.8%. In the case of `C[C@H]1CN([C@@H](C)CO)C(=O)c2cccc(NC(=O)Nc3ccccc3)c2O[C@H]1CN(C)S(=O)(=O)c1ccc(Cl)cc1`, the inhibition is reported as 108% (active). Work on `C[C@H]1CN([C@@H](C)CO)C(=O)Cc2cc(NC(=O)CCC(F)(F)F)ccc2O[C@H]1CN(C)C(=O)NC1CCCCC1` yielded an inhibition of -30.3%. In the case of `COc1ccc(CN(C)C[C@H]2Oc3ccc(NS(=O)(=O)c4ccc(C)cc4)cc3C(=O)N([C@@H](C)CO)C[C@H]2C)cc1`, the inhibition is reported as 29.4%. In the case of `CCN1C(=O)c2cccc3c(NC(=S)NC(=O)c4ccccc4)ccc1c23`, the inhibition is reported as 86.3% (active). `Cc1noc(C)c1NC(=O)Nc1cccc2c1O[C@@H](CN(C)C(=O)Nc1ccc(C(F)(F)F)cc1)[C@@H](C)CN([C@@H](C)CO)C2=O` gave an inhibition of 1.09%. In the case of `C[C@@H]1CN([C@H](C)CO)C(=O)Cc2cc(NC(=O)C3CCCCC3)ccc2O[C@@H]1CN(C)S(C)(=O)=O`, the inhibition is reported as -14.6%. With `C[C@H]1CN([C@@H](C)CO)C(=O)Cc2cc(NS(=O)(=O)c3cn(C)cn3)ccc2O[C@H]1CN(C)C(=O)Nc1ccc(F)cc1` the inhibition was 6.67%. Work on `COc1cc(/C=C2\Oc3cc(O)cc(O)c3C2=O)ccc1O` yielded an inhibition of 3.42%. For `CCOC(=O)c1cc2ccccc2nc1C`, the inhibition was -33.8%. `C[C@@H]1CCCCO[C@H](CN(C)Cc2ccc(Cl)c(Cl)c2)[C@@H](C)CN([C@H](C)CO)C(=O)c2cc(NS(=O)(=O)c3cn(C)cn3)ccc2O1` showed an inhibition of -46.4%. In the case of `C[C@H]1CN([C@@H](C)CO)C(=O)c2cccc(NC(=O)C3CC3)c2O[C@@H]1CN(C)S(=O)(=O)c1ccc(F)cc1`, the inhibition is reported as -1.67%. `C[C@@H]1CN([C@H](C)CO)C(=O)c2cccc(NS(=O)(=O)c3ccc(Cl)cc3)c2O[C@@H]1CN(C)Cc1ccc(Oc2ccccc2)cc1` showed an inhibition of 23.8%. In the case of `C[C@@H]1CC[C@]2(C(=O)O)CC[C@]3(C)C(=CCC4[C@@]5(C)CC[C@H](O)[C@](C)(C(=O)O)C5CC[C@]43C)C2[C@]1(C)O` (stereo partly specified), the inhibition is reported as -18.2%. Compound `Cc1noc(C)c1NC(=O)Nc1ccc2c(c1)C(=O)N([C@H](C)CO)C[C@H](C)[C@H](CN(C)Cc1ccncc1)OCCCC[C@@H](C)O2` has an inhibition of 0.0543%. With `C[C@H]1CN([C@@H](C)CO)C(=O)Cc2cc(NC(=O)Cc3ccccc3)ccc2O[C@@H]1CN(C)S(=O)(=O)c1ccc(Cl)cc1` the inhibition was 22.7%. With `O=C(O)CCC(=O)N(Cc1ccccc1)Cc1cn(-c2ccccc2)nc1-c1cccnc1` the inhibition was -8.01%. Compound `C[C@@H]1CN([C@H](C)CO)C(=O)c2cccc(N(C)C)c2O[C@H]1CN(C)S(=O)(=O)c1cn(C)cn1` has an inhibition of 3.08%. For `Oc1c(Cl)cc(Cl)c(Cl)c1Cc1c(O)c(Cl)cc(Cl)c1Cl`, the inhibition was 102% (active). `CC(C)NC(=O)N(C)C[C@@H]1Oc2ccc(NS(=O)(=O)c3cn(C)cn3)cc2C(=O)N([C@@H](C)CO)C[C@@H]1C` showed an inhibition of 8%. Work on `CC(=O)Nc1nc2ccccc2s1` yielded an inhibition of -52.3%. For `Cc1ccc(S(=O)(=O)N(C)C[C@H]2Oc3c(NC(=O)C4CC4)cccc3C(=O)N([C@@H](C)CO)C[C@@H]2C)cc1`, the inhibition was 28.4%. For `O=C(Nc1ccccc1)Nc1cc(C2CC2)nn1-c1ccccc1`, the inhibition was -37.7%. For `Cc1noc(C)c1NC(=O)Nc1ccc2c(c1)C(=O)N([C@@H](C)CO)C[C@H](C)[C@H](CN(C)S(=O)(=O)c1ccc(Cl)cc1)O2`, the inhibition was -26.2%. For `CC1(C)CC[C@]2(C(=O)O)CC[C@]3(C)C(=CCC4[C@@]5(C)CC[C@H](OC6O[C@H](CO)[C@@H](O)[C@H](O[C@@H]7O[C@H](CO)[C@@H](O)[C@H](O)[C@H]7O)[C@H]6O)C(C)(C)C5CC[C@]43C)[C@@H]2C1` (stereo partly specified), the inhibition was 107% (active). For `COc1ccc(NC(=O)Nc2ccc3c(c2)CC(=O)N([C@H](C)CO)C[C@H](C)[C@H](CN(C)S(=O)(=O)c2ccc(OC)cc2)O3)cc1`, the inhibition was 15.7%. In the case of `C=CC1(C)C=C2CCC3C(C)(C)C(O[C@@H]4O[C@@H](CO)[C@H](O)[C@H]4O)CCC3(C)C2CC1O[C@@H]1O[C@H](C)[C@@H](OC)[C@H](O)[C@H]1O` (stereo partly specified), the inhibition is reported as -27.2%. In the case of `COC(=O)C1=CO[C@@H](O[C@@H]2O[C@H](CO)[C@@H](O)[C@H](O)[C@H]2O)[C@@H]2[C@@](C)(O)[C@@H](OC(=O)/C=C/c3ccc(OC)c(OC)c3)C[C@]12O`, the inhibition is reported as 3.81%. In the case of `C[C@@H]1CN([C@H](C)CO)C(=O)Cc2cc(NC(=O)Nc3ccc(C(F)(F)F)cc3)ccc2O[C@H]1CN(C)Cc1ccc(-c2ccccc2)cc1`, the inhibition is reported as -14%. For `COc1ccc(S(=O)(=O)Nc2ccc3c(c2)CC(=O)N([C@H](C)CO)C[C@H](C)[C@H](CN(C)CC2CC2)O3)cc1`, the inhibition was -6.58%. `CNC[C@H]1Oc2ccc(NS(=O)(=O)c3ccc(F)cc3)cc2CC(=O)N([C@H](C)CO)C[C@H]1C` gave an inhibition of -2.19%. In the case of `Cc1ccc(NC(=O)c2cccc(N(C)C)c2)cc1NC(=O)c1ccc(O)cc1`, the inhibition is reported as 83.8% (active). Compound `C[C@H]1CN([C@@H](C)CO)C(=O)Cc2cc(NC(=O)Nc3ccccc3)ccc2O[C@H]1CN(C)S(=O)(=O)c1cn(C)cn1` has an inhibition of -32.8%. `Cc1noc(C)c1NC(=O)Nc1ccc2c(c1)C(=O)N([C@H](C)CO)C[C@@H](C)[C@@H](CN(C)C(=O)NC(C)C)O2` gave an inhibition of -44%. `CC(C)NC(=O)N(C)C[C@@H]1Oc2ccc(NC(=O)C3CCCCC3)cc2CC(=O)N([C@H](C)CO)C[C@@H]1C` showed an inhibition of -27.5%. In the case of `C/C=C(/C)C(=O)O[C@H]1CC(C)(C)C[C@H]2C3=CCC4[C@@]5(C)CC[C@H](O[C@@H]6O[C@H](C(=O)O)[C@@H](O[C@@H]7O[C@H](CO)[C@H](O)[C@H](O)[C@H]7O[C@@H]7O[C@H](CO)[C@@H](O)[C@H](O)[C@H]7O)[C@H](O)[C@H]6O[C@@H]6O[C@@H](C)[C@H](O)[C@@H](O)[C@H]6O)C(C)(C)C5CC[C@@]4(C)[C@]3(C)[C@@H](O)[C@@H](O)[C@@]12CO` (stereo partly specified), the inhibition is reported as 99.7% (active). For `CC(=O)Nc1ccc(Nc2c3c4c(cccc4[nH]c2=O)C(=O)c2ccccc2-3)cc1`, the inhibition was 88.2% (active). With `C=C1CCC2C(C)(C)C(O)CCC2(C)C1CC/C(C)=C/C(=O)O` (stereo unspecified) the inhibition was 4.62%. With `C[C@@H]1CN([C@@H](C)CO)C(=O)c2cc(NC(=O)c3ccncc3)ccc2O[C@H]1CN(C)Cc1ccc(C(=O)O)cc1` the inhibition was 13.9%. In the case of `C[C@H](CO)N1C[C@H](C)[C@H](CN(C)S(=O)(=O)c2ccccc2)Oc2c(NC(=O)Nc3ccccc3)cccc2C1=O`, the inhibition is reported as 14.8%. With `C[C@H]1CN([C@@H](C)CO)C(=O)Cc2cc(NC(=O)C3CC3)ccc2O[C@H]1CN(C)C(=O)Nc1ccc(C(F)(F)F)cc1` the inhibition was -16.6%. With `Cc1cccc(NC(=O)c2ccc(C)c(S(=O)(=O)N3CCCC3)c2)c1` the inhibition was -48.9%. `C[C@@H]1CN([C@H](C)CO)C(=O)c2cccc(NS(=O)(=O)c3ccc(F)cc3)c2O[C@H]1CN(C)Cc1ccc(Oc2ccccc2)cc1` gave an inhibition of 23.1%. Work on `COC(=O)c1sc(SC)c(-c2ccn(S(=O)(=O)c3ccc(Cl)cc3)n2)c1C` yielded an inhibition of 14.7%. With `CC(C)NC(=O)N(C)C[C@H]1Oc2c(NC(=O)c3ccncc3)cccc2C(=O)N([C@@H](C)CO)C[C@H]1C` the inhibition was 10.7%. Work on `C[C@@H]1O[C@@H](O[C@H]2[C@@H](Oc3cc(O)c4c(c3)O[C@H](c3ccc(O)cc3)CC4=O)O[C@H](CO)[C@@H](O)[C@@H]2O)[C@H](O)[C@H](O)[C@H]1O` yielded an inhibition of -8.61%. In the case of `COc1ccc(NC(=O)Nc2cccc3c2O[C@@H](CN(C)S(=O)(=O)c2ccc(C)cc2)[C@H](C)CN([C@@H](C)CO)C3=O)cc1`, the inhibition is reported as 26%. For `Cc1ccc(Nc2nc(C)cc(C)c2C(N)=O)cc1`, the inhibition was -37.3%. In the case of `Cc1cc(=O)[nH]c(SCc2cn3c(C)cc(C)nc3n2)n1`, the inhibition is reported as -20.5%. `O=C1C(c2ccccc2)CCCC1c1ccccc1` (stereo unspecified) gave an inhibition of 22.1%. With `CC(C)(O)C1=CCC23COC(C2)C(O)(C(=O)O)CCC13` (stereo unspecified) the inhibition was 12.8%.
